Data from PMC7862700, “An all-to-all approach to the identification of sequence-specific readers for epigenetic DNA modifications on cytosine”.

Columns and labels:
Experiment in all cases: DAPPL (digital affinity profiling via proximity ligation, sequencing); 10 mM Tris-HCl pH 7.5, 50 mM NaCl, 1 mM DTT, 4% glycerol, room temperature, 30 min; GST-TFs on glutathione beads, 16-mer random dsDNA library, 0.1% formaldehyde crosslink after washing; high values mean tight binding
[1] = target: T1, FEV (Homo sapiens, UniProt Q99581 1-238); details: protein: recombinant; tags: N-terminal GST; dsDNA, one strand shown
T1 sequence: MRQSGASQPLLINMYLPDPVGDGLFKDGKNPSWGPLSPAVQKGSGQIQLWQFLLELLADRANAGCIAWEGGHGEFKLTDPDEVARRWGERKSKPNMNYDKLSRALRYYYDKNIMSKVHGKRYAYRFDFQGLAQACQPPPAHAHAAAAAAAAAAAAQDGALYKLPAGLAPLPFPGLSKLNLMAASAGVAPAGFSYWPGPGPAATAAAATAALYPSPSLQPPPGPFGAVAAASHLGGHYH
Method in brief: (§1)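 Sequencing on an Illumina NextSeq500 followed washing, crosslinking with 0.1% formaldehyde, proximity ligation (BsaI/T4 ligase, 1 h, 37 °C) and PCR amplification of pools that had been incubated for 30 min at room temperature with 200 nmole of a random double-stranded 16-mer DNA library in Tris/NaCl/DTT/glycerol buffer. Each pool held DNA-barcoded human transcription factors, expressed in yeast as GST fusions and captured on glutathione beads, plus a tag-only sample. Binding signal is a hexamer's read frequency for a factor divided by its frequency in the tag-only sample.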

[2] = target: ETV5 (Homo sapiens, UniProt P41161 1-510); details: protein: recombinant; tags: N-terminal GST; dsDNA, one strand shown
Method in brief: as §1

[3] = target: HSF1 (Homo sapiens, UniProt Q00613 1-529); details: protein: recombinant; tags: N-terminal GST; chain copies: 3; dsDNA, one strand shown
Method in brief: as §1

[4] = target: T2, SPIC (Homo sapiens, UniProt Q8N5J4 1-248); details: protein: recombinant; tags: N-terminal GST; dsDNA, one strand shown
T2 sequence: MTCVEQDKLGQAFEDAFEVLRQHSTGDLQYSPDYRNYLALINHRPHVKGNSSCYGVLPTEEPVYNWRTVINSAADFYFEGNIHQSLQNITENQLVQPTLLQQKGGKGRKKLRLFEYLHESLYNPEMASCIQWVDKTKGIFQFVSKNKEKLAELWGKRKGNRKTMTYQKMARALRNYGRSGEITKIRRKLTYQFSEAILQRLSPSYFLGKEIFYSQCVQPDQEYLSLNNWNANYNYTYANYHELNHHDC
Method in brief: as §1

[5] = target: ELF4 (Homo sapiens, UniProt Q99607 1-663); details: protein: recombinant; tags: N-terminal GST; dsDNA, one strand shown
Method in brief: as §1

[6] = target: T3, ELK4 (Homo sapiens, UniProt P28324-2 1-405); details: protein: recombinant; tags: N-terminal GST; dsDNA, one strand shown
T3 sequence: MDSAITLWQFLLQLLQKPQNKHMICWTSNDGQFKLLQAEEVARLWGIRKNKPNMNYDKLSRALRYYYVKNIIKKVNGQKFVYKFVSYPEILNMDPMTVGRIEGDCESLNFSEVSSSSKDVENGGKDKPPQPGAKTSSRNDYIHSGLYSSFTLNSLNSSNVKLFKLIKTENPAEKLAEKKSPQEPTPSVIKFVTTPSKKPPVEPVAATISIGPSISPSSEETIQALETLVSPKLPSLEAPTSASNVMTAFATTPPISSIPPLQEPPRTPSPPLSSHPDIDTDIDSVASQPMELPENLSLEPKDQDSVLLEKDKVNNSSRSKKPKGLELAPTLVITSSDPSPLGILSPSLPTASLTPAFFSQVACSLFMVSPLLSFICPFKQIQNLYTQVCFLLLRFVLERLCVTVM
Method in brief: as §1

[7] = target: T4, ETV2 (Homo sapiens, UniProt O00321 1-342); details: protein: recombinant; tags: N-terminal GST; dsDNA, one strand shown
T4 sequence: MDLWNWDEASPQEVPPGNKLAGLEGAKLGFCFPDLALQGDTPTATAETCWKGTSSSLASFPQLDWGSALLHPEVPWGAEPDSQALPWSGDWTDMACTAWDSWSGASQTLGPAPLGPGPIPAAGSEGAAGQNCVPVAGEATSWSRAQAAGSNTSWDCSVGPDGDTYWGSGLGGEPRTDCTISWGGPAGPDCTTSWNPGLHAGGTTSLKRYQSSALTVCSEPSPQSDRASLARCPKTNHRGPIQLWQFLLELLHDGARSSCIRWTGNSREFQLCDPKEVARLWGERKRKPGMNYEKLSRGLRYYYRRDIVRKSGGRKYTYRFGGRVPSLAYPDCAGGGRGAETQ
Method in brief: as §1

[8] = target: T5, ELF3 (Homo sapiens, UniProt P78545 1-371); details: protein: recombinant; tags: N-terminal GST; dsDNA, one strand shown
T5 sequence: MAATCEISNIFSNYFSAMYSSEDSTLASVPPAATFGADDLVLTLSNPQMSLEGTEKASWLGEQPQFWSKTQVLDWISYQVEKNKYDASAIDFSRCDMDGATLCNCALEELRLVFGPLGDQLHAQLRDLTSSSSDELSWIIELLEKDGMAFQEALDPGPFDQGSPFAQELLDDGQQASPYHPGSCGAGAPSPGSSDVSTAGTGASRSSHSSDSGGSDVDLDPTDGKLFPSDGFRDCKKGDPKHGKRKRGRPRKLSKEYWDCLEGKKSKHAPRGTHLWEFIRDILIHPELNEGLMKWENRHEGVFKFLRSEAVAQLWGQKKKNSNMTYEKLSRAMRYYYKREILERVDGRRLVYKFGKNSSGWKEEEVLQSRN
Method in brief: as §1

[9] = target: CRX (Homo sapiens, UniProt O43186 1-299); details: protein: recombinant; tags: N-terminal GST; dsDNA, one strand shown
Method in brief: as §1

[10] = target: ETV1 (Homo sapiens, UniProt P50549 1-477); details: protein: recombinant; tags: N-terminal GST; dsDNA, one strand shown
Method in brief: as §1

[11] = target: T6, ERF (Homo sapiens, UniProt P50548 1-548); details: protein: recombinant; tags: N-terminal GST; dsDNA, one strand shown
T6 sequence: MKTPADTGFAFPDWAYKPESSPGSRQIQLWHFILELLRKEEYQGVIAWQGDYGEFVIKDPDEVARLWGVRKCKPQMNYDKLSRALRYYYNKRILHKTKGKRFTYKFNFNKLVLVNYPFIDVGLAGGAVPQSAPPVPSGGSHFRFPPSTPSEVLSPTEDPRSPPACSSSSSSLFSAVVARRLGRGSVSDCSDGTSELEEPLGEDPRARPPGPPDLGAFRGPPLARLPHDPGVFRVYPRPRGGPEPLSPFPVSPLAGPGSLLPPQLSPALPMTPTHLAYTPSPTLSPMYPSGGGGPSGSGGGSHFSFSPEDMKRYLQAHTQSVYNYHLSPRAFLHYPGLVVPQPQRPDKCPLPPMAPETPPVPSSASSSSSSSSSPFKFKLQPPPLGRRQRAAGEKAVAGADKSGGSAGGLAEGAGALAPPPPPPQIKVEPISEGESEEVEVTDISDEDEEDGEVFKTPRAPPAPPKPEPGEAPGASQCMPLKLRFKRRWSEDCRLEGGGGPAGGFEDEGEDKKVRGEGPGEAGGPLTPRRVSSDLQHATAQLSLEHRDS
Method in brief: as §1

[12] = target: T7, ETV3L (Homo sapiens, UniProt Q6ZN32 1-361); details: protein: recombinant; tags: N-terminal GST; dsDNA, one strand shown
T7 sequence: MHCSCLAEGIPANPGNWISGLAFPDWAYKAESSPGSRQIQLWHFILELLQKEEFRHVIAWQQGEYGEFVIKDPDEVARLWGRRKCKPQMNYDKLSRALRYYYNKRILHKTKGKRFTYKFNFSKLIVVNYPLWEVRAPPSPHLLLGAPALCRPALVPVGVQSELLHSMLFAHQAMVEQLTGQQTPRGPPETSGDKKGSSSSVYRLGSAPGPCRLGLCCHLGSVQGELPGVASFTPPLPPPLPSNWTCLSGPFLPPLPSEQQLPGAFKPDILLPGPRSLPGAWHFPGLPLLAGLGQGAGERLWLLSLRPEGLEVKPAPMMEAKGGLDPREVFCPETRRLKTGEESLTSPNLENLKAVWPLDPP
Method in brief: as §1

[13] = target: T8, ETS2 (Homo sapiens, UniProt P15036 1-469); details: protein: recombinant; tags: N-terminal GST; dsDNA, one strand shown
T8 sequence: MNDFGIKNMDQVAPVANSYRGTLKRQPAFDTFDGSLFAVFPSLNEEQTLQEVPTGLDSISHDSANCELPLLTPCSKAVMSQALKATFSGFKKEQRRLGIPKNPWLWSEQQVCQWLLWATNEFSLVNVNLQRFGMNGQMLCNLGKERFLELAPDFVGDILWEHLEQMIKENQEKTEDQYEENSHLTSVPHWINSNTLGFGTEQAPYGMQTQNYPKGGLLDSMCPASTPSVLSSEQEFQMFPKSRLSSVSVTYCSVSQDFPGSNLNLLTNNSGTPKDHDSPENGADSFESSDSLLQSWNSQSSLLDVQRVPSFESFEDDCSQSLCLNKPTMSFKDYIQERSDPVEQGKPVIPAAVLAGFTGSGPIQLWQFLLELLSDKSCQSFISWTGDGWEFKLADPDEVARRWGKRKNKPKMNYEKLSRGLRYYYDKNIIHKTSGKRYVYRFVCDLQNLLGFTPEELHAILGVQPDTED
Method in brief: as §1

[14] = target: T9, SPDEF (Homo sapiens, UniProt O95238 1-335); details: protein: recombinant; tags: N-terminal GST; dsDNA, one strand shown
T9 sequence: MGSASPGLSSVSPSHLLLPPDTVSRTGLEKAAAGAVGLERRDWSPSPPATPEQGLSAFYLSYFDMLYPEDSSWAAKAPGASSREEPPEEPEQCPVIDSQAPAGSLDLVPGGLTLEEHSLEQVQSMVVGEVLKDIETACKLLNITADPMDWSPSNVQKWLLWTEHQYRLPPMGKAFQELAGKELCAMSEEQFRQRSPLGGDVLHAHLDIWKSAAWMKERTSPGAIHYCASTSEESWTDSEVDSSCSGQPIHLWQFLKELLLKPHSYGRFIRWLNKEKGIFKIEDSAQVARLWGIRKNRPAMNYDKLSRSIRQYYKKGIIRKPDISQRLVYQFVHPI
Method in brief: as §1

[15] = target: T10, ETV7 (Homo sapiens, UniProt Q9Y603 1-341); details: protein: recombinant; tags: N-terminal GST; dsDNA, one strand shown
T10 sequence: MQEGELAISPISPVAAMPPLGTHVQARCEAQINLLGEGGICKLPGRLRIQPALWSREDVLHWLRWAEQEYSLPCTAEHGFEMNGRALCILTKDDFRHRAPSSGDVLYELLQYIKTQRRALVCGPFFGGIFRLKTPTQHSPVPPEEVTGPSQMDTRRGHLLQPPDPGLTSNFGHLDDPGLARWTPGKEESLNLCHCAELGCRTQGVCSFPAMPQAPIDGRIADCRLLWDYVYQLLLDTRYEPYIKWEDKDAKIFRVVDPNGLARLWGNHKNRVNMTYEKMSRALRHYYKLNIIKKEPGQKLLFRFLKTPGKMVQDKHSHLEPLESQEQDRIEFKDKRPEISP
Method in brief: as §1

[16] = target: T11, ELF5 (Homo sapiens, UniProt Q9UKW6-2 1-255); details: protein: recombinant; tags: N-terminal GST; dsDNA, one strand shown
T11 sequence: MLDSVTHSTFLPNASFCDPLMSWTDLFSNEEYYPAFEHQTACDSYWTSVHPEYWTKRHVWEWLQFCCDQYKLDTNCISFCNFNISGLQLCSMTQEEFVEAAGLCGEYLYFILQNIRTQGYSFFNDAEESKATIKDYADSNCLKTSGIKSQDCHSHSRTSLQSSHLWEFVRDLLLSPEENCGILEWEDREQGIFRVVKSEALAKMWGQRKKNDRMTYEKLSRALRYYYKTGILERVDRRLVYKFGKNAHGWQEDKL
Method in brief: as §1

[17] = target: T12, ETV3 (Homo sapiens, UniProt P41162-2 1-143); details: protein: recombinant; tags: N-terminal GST; dsDNA, one strand shown
T12 sequence: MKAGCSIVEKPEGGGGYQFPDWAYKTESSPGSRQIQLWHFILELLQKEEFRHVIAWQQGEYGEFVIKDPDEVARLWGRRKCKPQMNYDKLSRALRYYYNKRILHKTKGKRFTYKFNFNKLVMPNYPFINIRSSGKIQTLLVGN
Method in brief: as §1

[18] = target: ETV6 (Homo sapiens, UniProt P41212 1-452); details: protein: recombinant; tags: N-terminal GST; dsDNA, one strand shown
Method in brief: as §1

ETV5, sequence (P41161 whole entry): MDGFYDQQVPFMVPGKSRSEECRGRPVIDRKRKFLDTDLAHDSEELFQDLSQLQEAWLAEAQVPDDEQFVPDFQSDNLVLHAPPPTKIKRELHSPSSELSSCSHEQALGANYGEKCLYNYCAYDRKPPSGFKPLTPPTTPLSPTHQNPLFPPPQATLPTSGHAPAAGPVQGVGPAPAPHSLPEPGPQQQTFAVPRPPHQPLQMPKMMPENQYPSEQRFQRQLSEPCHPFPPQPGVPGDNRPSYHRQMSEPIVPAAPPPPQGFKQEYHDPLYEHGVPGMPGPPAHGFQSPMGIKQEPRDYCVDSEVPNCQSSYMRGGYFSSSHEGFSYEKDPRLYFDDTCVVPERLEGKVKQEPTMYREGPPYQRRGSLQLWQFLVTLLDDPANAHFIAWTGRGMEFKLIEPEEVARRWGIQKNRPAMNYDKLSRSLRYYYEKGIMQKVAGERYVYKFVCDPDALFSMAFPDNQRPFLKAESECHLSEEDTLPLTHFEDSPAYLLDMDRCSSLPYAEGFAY
ETV1, sequence (P50549 whole entry): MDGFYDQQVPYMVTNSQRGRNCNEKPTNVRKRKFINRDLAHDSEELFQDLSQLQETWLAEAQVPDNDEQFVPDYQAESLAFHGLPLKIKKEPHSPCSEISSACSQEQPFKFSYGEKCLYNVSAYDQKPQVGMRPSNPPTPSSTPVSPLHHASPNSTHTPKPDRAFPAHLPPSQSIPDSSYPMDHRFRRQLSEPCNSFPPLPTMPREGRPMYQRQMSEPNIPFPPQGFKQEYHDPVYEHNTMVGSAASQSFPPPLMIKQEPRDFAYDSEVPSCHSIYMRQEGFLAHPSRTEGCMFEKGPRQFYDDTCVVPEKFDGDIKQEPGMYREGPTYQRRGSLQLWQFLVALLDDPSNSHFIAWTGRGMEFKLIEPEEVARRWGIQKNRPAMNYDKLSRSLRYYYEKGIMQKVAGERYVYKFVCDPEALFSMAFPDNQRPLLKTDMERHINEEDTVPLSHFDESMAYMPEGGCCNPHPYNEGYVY
ELF4, sequence (Q99607 whole entry): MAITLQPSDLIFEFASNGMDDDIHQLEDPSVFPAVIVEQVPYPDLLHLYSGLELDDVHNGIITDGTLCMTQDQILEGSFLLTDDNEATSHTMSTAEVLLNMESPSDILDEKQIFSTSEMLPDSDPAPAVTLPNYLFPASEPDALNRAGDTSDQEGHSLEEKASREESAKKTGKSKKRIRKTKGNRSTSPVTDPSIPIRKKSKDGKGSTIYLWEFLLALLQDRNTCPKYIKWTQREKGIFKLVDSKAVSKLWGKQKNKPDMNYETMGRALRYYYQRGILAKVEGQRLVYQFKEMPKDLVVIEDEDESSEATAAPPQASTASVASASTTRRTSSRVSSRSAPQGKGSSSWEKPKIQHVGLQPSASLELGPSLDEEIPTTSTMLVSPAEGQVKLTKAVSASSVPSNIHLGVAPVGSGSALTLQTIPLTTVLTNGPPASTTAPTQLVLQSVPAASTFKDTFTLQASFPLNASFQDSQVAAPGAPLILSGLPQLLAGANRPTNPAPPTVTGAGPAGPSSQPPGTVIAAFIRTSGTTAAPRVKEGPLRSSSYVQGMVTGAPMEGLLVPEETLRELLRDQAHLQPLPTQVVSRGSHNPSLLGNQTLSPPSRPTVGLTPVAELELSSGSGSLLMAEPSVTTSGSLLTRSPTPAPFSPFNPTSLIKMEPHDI
HSF1, sequence (Q00613 whole entry): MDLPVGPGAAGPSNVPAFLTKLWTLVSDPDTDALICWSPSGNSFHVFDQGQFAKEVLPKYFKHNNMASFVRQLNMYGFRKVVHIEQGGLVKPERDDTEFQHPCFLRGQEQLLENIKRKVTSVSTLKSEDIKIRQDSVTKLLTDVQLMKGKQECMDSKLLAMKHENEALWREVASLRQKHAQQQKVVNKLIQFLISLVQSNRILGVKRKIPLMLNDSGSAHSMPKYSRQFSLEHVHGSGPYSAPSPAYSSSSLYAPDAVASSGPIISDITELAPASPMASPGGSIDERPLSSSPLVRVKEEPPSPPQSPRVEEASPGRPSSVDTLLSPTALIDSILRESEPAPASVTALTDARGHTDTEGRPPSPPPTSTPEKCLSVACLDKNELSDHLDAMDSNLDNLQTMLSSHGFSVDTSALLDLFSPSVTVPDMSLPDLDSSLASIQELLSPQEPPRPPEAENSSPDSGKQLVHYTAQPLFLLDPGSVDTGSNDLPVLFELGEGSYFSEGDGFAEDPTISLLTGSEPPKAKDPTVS
ETV6, sequence (P41212 whole entry): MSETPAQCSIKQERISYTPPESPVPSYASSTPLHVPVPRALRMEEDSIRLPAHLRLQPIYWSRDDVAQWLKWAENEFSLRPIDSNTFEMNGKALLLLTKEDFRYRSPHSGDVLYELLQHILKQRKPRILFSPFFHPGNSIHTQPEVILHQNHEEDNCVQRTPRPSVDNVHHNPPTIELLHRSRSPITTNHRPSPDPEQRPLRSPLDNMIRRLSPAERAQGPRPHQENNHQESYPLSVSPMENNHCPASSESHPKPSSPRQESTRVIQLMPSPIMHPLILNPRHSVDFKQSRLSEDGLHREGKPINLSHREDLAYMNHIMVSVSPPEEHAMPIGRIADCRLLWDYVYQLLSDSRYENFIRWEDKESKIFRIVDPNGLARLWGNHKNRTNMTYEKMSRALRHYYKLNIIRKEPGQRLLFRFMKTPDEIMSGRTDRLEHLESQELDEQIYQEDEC
CRX, sequence (O43186 whole entry): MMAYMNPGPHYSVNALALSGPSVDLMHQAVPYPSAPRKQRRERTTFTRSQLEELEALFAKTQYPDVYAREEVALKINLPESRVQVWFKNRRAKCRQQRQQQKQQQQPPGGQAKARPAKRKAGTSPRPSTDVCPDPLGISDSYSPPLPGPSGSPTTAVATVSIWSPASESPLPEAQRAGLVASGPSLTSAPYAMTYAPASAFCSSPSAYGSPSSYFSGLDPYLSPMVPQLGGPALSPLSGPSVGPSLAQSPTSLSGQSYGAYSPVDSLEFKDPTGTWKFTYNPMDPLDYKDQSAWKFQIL

## CCGCAA
[1]
  binding signal: 1.29 fold enrichment (6-mer frequency, TF over GST control)
[2]
  binding signal: 1.3 fold enrichment (6-mer frequency, TF over GST control)
[3]
  binding signal: 1.07 fold enrichment (6-mer frequency, TF over GST control)
[4]
  binding signal: 1.42 fold enrichment (6-mer frequency, TF over GST control)
[5]
  binding signal: 1.31 fold enrichment (6-mer frequency, TF over GST control)
[6]
  binding signal: 1.36 fold enrichment (6-mer frequency, TF over GST control)
[7]
  binding signal: 1.35 fold enrichment (6-mer frequency, TF over GST control)
[8]
  binding signal: 1.39 fold enrichment (6-mer frequency, TF over GST control)
[9]
  binding signal: 1.01 fold enrichment (6-mer frequency, TF over GST control)
[10]
  binding signal: 1.38 fold enrichment (6-mer frequency, TF over GST control)
[11]
  binding signal: 1.19 fold enrichment (6-mer frequency, TF over GST control)
[12]
  binding signal: 1.23 fold enrichment (6-mer frequency, TF over GST control)
[13]
  binding signal: 1.47 fold enrichment (6-mer frequency, TF over GST control)
[14]
  binding signal: 1.36 fold enrichment (6-mer frequency, TF over GST control)
[15]
  binding signal: 1.32 fold enrichment (6-mer frequency, TF over GST control)
[16]
  binding signal: 1.39 fold enrichment (6-mer frequency, TF over GST control)
[17]
  binding signal: 1.3 fold enrichment (6-mer frequency, TF over GST control)
[18]
  binding signal: 1.33 fold enrichment (6-mer frequency, TF over GST control)
